Assay results from PubChem BioAssay (Tox21).
Values joined by “and” are separate entries in the source; they are usually repeats but may differ in a detail not shown here. Equal values may be shown once. Inconclusive results are not listed. Entries that show only a call come without a potency. Active and inactive are the calls of the source. Calls follow the shape of the dose curve; as a rule, active = well fitted cell-killing curve with a large enough effect in the repeat runs; inconclusive = weak or mixed curves, or effect the other way; inactive = flat fitted curve, though single readings scatter.

experiment: qHTS RealTime-Glo MT Cell Viability Assay in HepG2 cells - 0 hour (AID 1224889); conditions: RealTime-Glo luminescence; series mostly up to 76.8 µM; also: nearly all actives have a fitted effect of over 50% in size
Excerpt: U.S. Tox21 Program National Center for Advancing Translational Sciences [NCATS] NIH Chemical Genomics Center [NCGC] U.S. Environmental Protection Agency [EPA] National Institutes of Environmental Health Sciences [NIEHS] National Toxicology Program [NTP] U.S. Food and Drug Administration [FDA] Tox21 Assay Overview: Measure of cell viability is critical in the cell-base assay. Analysis of cell viability is necessary for the characterization of cell responses to cytotoxic drugs and environmental stress. A RealTime-Glo MT Cell Viability Assay to monitor cell viability in real time of continues cell culture during 40 hours of compound treatment was used to screen Tox21 10K library compounds in HepG2 cells. The RealTime-Glo MT Cell Viability Assay is a nonlytic, homogeneous, bioluminescent method to measure cell viability in real time using a simple, plate-based method. The assay involves adding NanoLuc luciferase and a cell-permeant prosubstrate to cells in culture. Viable cells reduce the proprietary prosubstrate to generate a substrate for NanoLuc luciferase. This substrate diffuses from cells into the surrounding culture medium, where it is rapidly used by the NanoLuc Enzyme to produce a luminescent signal. The signal correlates with the number of viable cells, making the assay well suited for cytotoxicity studies.
Tox21 Assay Protocol Summary: The mixture of HepG2 cell suspension and reagents were dispensed at 600cells/6 ul/well in 1536-well tissue culture treated black solid bottom plates using a Multidrop dispenser. After the assay plates were incubated at a 37 C/5% CO2 incubator for 5 hours, 23 nL of compounds dissolved in DMSO, positive and negative controls was transferred to the assay plate by a pintool work station. The plates were incubated at 37 C for 40 hours. The luminescence intensity were measured at 0h, 8h, 16h, 24h, 32h and 40h time points using ViewLux plate reader during compound treatment.
Potency is read from the fitted curve at half-maximal effect.

| Compound | Potency |
| --- | --- |
| CCC(C)C=O (stereo not given) | inactive |
| CN(C)c1cccc(O)c1 | inactive |
| O=C(Oc1ccccc1)c1ccc(O)cc1 | inactive |
| Cc1cc(O)cc(C)c1Cl | inactive |
| CCCCCCOC(C)=O | inactive |
| O=Nc1ccc(O)cc1 | inactive |
| CCCCCCCCCCC=CC1CC(=O)OC1=O (stereo not given) | inactive |
| O=C(Cl)c1c(Cl)c(Cl)c(C(=O)Cl)c(Cl)c1Cl | inactive |
| CCCCCCC(C)(C)S | inactive |
| CCCCCC/C=C/CCCCCCCC(=O)O | inactive |
| OC[C@@H](O)[C@@H](O)[C@H](O)[C@@H](O)CO | inactive |
| Oc1c(Cl)cc(Cl)c(Cl)c1Cl | inactive |
| CC1CC(OC(=O)c2ccccc2O)CC(C)(C)C1 (stereo not given) | inactive |
| Cn1c([N+](=O)[O-])cnc1COC(N)=O | inactive |
| CC(=O)[C@@]1(O)CC[C@H]2[C@@H]3CCC4=CC(=O)CC[C@]4(C)[C@H]3CC[C@@]21C | 6.16 µM (active) and 8.49 µM (active) |
| CC1(C)O[C@@H]2C[C@H]3[C@@H]4C[C@H](F)C5=CC(=O)CC[C@]5(C)[C@H]4[C@@H](O)C[C@]3(C)[C@]2(C(=O)CO)O1 | 1.23 µM (active) and 2.68 µM (active) |
| C=C(C)C(=O)OCCCCCCCCCCCC | inactive |
| CC1(C)CC(N=C=O)CC(C)(CN=C=O)C1 (stereo not given) | inactive |
| CCc1ccccc1O | inactive |
| CC#C[C@]1(O)CC[C@H]2[C@@H]3CCC4=CC(=O)CCC4=C3[C@@H](c3ccc(N(C)C)cc3)C[C@@]21C | inactive |

| Compound | Potency |
| --- | --- |
| O=C(O)c1ccc([N+](=O)[O-])cc1 | inactive |
| CC(C)(CO)COC(=O)C(C)(C)CO | inactive |
| O=[N+]([O-])c1cccc(Cl)c1 | inactive |
| O=C1O[C@H](CO)[C@@H](O)[C@H](O)[C@H]1O | inactive |
| C/C=C(C)/C=C/C=C(C)C | inactive |
| NCc1cccc(CN)c1 | inactive |
| OC1CCCC1 | inactive |
| CCOC(=O)[C@H](CCc1ccccc1)N[C@@H](C)C(=O)N1Cc2ccccc2C[C@H]1C(=O)O | inactive |
| COCC(C)O (stereo not given) | inactive |
| OCC1CCCO1 (stereo not given) | inactive |
| c1ccc2[nH]cnc2c1 | inactive |
| CN(C)c1ccc(C(=N)c2ccc(N(C)C)cc2)cc1 | inactive |
| C=CC(=O)OCCCCCCCC(C)C | inactive |
| CC(=O)CCc1ccccc1 | inactive |
| O=[N+]([O-])C(CO)(CO)CO | inactive |
| Nc1nc2ncc(CNc3ccc(C(=O)N[C@@H](CCC(=O)O)C(=O)O)cc3)nc2c(=O)[nH]1 | inactive |
| NCCNCCNCCNCCN | inactive |
| C=C(C)C(=O)OCC(CC)(COC(=O)C(=C)C)COC(=O)C(=C)C | inactive |
| COCC(=O)O | inactive |
| CCCCC/C=C\C/C=C\CCCCCCCC(=O)OC | inactive |
